The text below walks through data of PubChem BioAssay (NCI).

The panel holds about 79,000 compounds, 15% with a hit somewhere; the sample as a whole holds those more often. The source made the active and inactive calls. Rule as the data show it: active = growth inhibition above about 70%; inactive = the rest.

The assay in a line: NCI Yeast Anticancer Drug Screen. Data for the mec2-1 strain (AID 157). To be noted: S. cerevisiae mec2-1 strain, at 50.0 µM, active compounds read high. As for the experimental part: Growth inhibition of yeast strains with defined genetic alterations is measured as a screen for potential anti-cancer activity. Selected strains with alterations in DNA damage repair or cell cycle control were exposed to compounds and growth inhibition was measured relative to vehicle treated controls. The strain used in this assay is mec2-1
In the case of `COc1nc2cc(C)c(C)cc2n1C1OC(CO)C(O)C1O` (stereo not given), the growth inhibition was 16.4% (inactive). Regarding `COc1cc(/C=N/NC(N)=O)cc(OC)c1O`, the growth inhibition was -11.8% (inactive). The figure for `Clc1ccccc1CSc1cnnc(SCc2ccccc2Cl)c1SCc1ccccc1Cl` is 13.3% (inactive); for `O=C(O)CC(CC(=O)O)c1ccc2c(c1)OCO2` it is -20.9% (inactive); for `CN1CCN(C2CCCc3ccccc3C2=O)CC1` (stereo not given) it is -10.6% (inactive). Consider `Nc1ccccc1/C=C(\C(=O)O)c1ccccc1`, for which the growth inhibition was -4.45% (inactive).

On to `N#CC(C#N)=C1CCNCC1`, for which the growth inhibition was -5.5% (inactive).

For the compound `CCOC(=O)c1cc(=O)c2cccc(C)c2[nH]1`, the growth inhibition was 10.7% (inactive). For the compound `O=C(O)c1ccc(C(=O)O)c(C(=O)Nc2ccc3c(c2)C(=O)c2ccccc2-3)c1`, the growth inhibition is -26.6% (inactive). The figure for `CC12CCC(/C(=N/O)C1=O)C2(C)C` (stereo not given) is -2.15% (inactive). For `Cn1c(=O)c2[nH]c(Br)nc2n(C)c1=O` the value was -13.4% (inactive).

In the case of `CC(C)(O)C(O)(c1ccccc1)c1ccccc1`, the growth inhibition is 2.75% (inactive). The figure for `COc1c2occc2c(Br)c2ccc(=O)oc12` is 0.35% (inactive); for `O=C1CC[C@H]2[C@@H]3N1c1ccccc1[C@@]31CCN3C/C(=C/CBr)[C@@H]2C[C@H]31` it is -3.05% (inactive); for `Cc1cc(C)nc(NS(=O)(=O)c2ccc(Nc3c4ccc(Cl)cc4nc4c(C(=O)NCCN(C)C)cccc34)cc2)n1` it is 13.8% (inactive).

In the case of `CC(=O)n1c2ccccc2c2nc3ccccc3nc21`, the growth inhibition was 10.4% (inactive). For `CC1CCC(=O)C(C(=O)CC2CC(=O)NC(=O)C2)C1` (stereo not given), the growth inhibition was 1.45% (inactive). Regarding `CCC(C)(O)C(C)(O)CC` (stereo not given), the growth inhibition is -13.8% (inactive). `c1cc[n+](Cc2ccc3ccccc3n2)cc1`: the growth inhibition is -5.5% (inactive). In the case of `CCOC(=O)/C(C#N)=C/c1ccc(O)c(OC)c1`, the growth inhibition is -8.5% (inactive). `CNC1C(CO)OC(n2cnc3c(=O)[nH]cnc32)C1O` (stereo not given): the growth inhibition was -6.45% (inactive). The figure for `CS(=O)(=O)CC1=Nc2nnc(CCCCCCCc3nnc4n3C(=O)C(CS(C)(=O)=O)=N4)n2C1=O` is 5.1% (inactive); for `CC1CCC2C(C(=O)O[C@H]3C4CCO[C@@H](OC5OC(CO)C(O)C(O)C5O)C4[C@@]4(CO)O[C@@H]34)=CO[C@@H](OC3OC(CO)C(O)C(O)C3O)C12` (stereo not given in full) it is -9.6% (inactive); for `CCCCCCC(C)N1C(=O)c2ccccc2C1=O` (stereo not given) it is 6.75% (inactive).

As to `Cc1cc(C)c(NS(=O)(=O)c2ccc(Cl)cc2)cc1C`, the growth inhibition is 85.8% (active).

Consider `O=C1CN(c2ccccc2)CC(=O)N2C(c3ccccc3)CCCN12` (stereo not given), for which the growth inhibition is 1.65% (inactive). For `CCC(CC(C)C)C(=O)OCCBr` (stereo not given) the value was 15.2% (inactive). For `CC(=O)O[C@H]1CC[C@@]2(C)[C@@H](CC[C@@H]3[C@@H]2CC(=O)[C@@]2(C)[C@H]3C[C@@H]3CC(C)=CC(=O)[C@@H]32)C1` the value was -7.55% (inactive). The figure for `CCCCC(CC)CCC(O)C(O)C(C)C` (stereo not given) (tested in a mixture with another compound) is 3.2% (inactive); for `O=C1CN(c2cccc(Cl)c2)C(=O)CN1/N=C/c1ccc(O)c(O)c1` it is 0.15% (inactive). As for `Cc1cc(C)n(C2OC(CO)C(O)C(O)C2O)c(=S)c1C#N` (stereo not given), the growth inhibition is 14.8% (inactive). For `CC1(C)COC(C)(Cc2ccccc2)OC1` the value was 3.55% (inactive). Consider `CCCCN(C=O)CCCC`, for which the growth inhibition was 17.3% (inactive). Turning to `CC1(C)C2C=CC1(C)C1(CC2)OCCO1` (stereo not given), the growth inhibition is 17.5% (inactive).

Turning to `N#CCCC1C(C#N)C2CC1C1C3C=CC(C3)C21` (stereo not given), the growth inhibition is 11.2% (inactive). Consider `COc1ccc(/C=N/Nc2nc3ccccc3c(=O)n2-c2ccccc2)c(OCc2ccccc2)c1`, for which the growth inhibition is 5.2% (inactive). The figure for `OCCCNCc1ccccc1` is -23.4% (inactive); for `CCCCOC(=O)C(C)OC(=O)OC` (stereo not given) it is -13% (inactive).

Turning to `N#C/C(=C\c1ccccc1)c1cccc(Cl)c1`, the growth inhibition is -5.8% (inactive). As to `Cc1cc2c(C(C)C)c(O)c(O)c(C=NCc3ccc(Br)cc3)c2c(O)c1-c1c(C)cc2c(C(C)C)c(O)c(O)c(C=NCc3ccc(Br)cc3)c2c1O`, the growth inhibition is 1.6% (inactive).
